Pf Dd2 inh = Plasmodium falciparum Dd2 growth inhibition | P. falciparum Dd2 growth, SYBR Green, 72 h | Potency, µM (doses to about 28.9 µM), for the others: at the highest dose activity, negative = inhibition, usual class: inhibitors | actives 4.3% (n = 120,000) | AID 1347417; active = well fitted inhibition curve with a large enough effect;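 also: plate controls were DMSO vehicle for no effect and reference drug for full effect; nearly all actives have a fitted effect of over 65% in size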
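Infected erythrocytes (Dd2, 0.3% parasitemia, 2.5% hematocrit final) are added to compound in RPMI-1640/Albumax II medium, grown 72 h at 37C in low oxygen, then lysed with saponin/Triton-X containing SYBR Green and read by fluorescence.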
* hit, by the source's call; ! = not confirmed by another sample; [ ] = dose if it differs, or a comment. Shown is part of a subset that was picked to be rich in hits. Potency is read from the fitted curve at half-maximal effect.

Screening COc1ccc(-n2nc(C3CCN(Cc4ccc(C)cc4)CC3)[nH]c2=O)cc1 returned Pf Dd2 inh 12.6µM*!.
FC1(F)CN[C@H](c2nc(-c3ncccn3)no2)C1 was read as Pf Dd2 inh 18.7%.
Cc1cccc(NC(=O)N2C[C@@H](F)C[C@H]2C(=O)N2CCCCC2)c1C was read as Pf Dd2 inh inactive.
`CN1C(=O)c2ccccc2Sc2ccc(NC(=O)Nc3ccccc3F)cc21` gave Pf Dd2 inh -13.7%.
For O=C(NCc1cccnc1)c1nc(-c2ccc(Cl)cc2Cl)c2cnccn12 the results were Pf Dd2 inh 11.2µM*.
For Cc1ccc(N2CCN(c3nc4c(c(=O)[nH]3)CCNC4)CC2)cc1 the results were Pf Dd2 inh 6.6%.
`O=C1[C@@H]2C[C@@H](O)CN2C2(CN(Cc3cccnc3)C2)C(=O)N1Cc1ccccc1` gave Pf Dd2 inh -6.5%[44.1 µM].
`CCOC(=O)c1[nH]c2c(c1Cc1ccccc1OC)C(=O)CC(c1ccccc1)C2` (stereo not drawn) gave Pf Dd2 inh 11.2µM*.
Screening COc1ccc(CN2CCn3c(nnc3-c3ccncc3)C2)cc1 returned Pf Dd2 inh -0.8%.
Cc1cccc(NC(=O)c2c(NC(=O)c3ccco3)sc3c2CCC(C)C3)c1 (stereo not drawn) was read as Pf Dd2 inh inactive.
`O=C1CCN(C(=O)c2ccccc2)CCCC(C(=O)NCCCN2CCCC2)CCN1` (stereo not drawn) gave Pf Dd2 inh 21.1%.
Screening COc1cccc(-c2cc3c(ccn3CC3CCN(C)CC3)c(N3CCOCC3)n2)c1 returned Pf Dd2 inh 6.31µM*.
`O=C(CS(=O)(=O)c1nc(-c2ccc(Cl)cc2)cn1-c1ccccc1)Nc1ccc(F)cc1F` gave Pf Dd2 inh -1.1%.
`COC(=O)[C@H](Cc1ccc(OC)cc1)NC(=O)[C@H]1CN(C(=O)c2ccc(N(C)C)cc2)CCN1C(=O)C1CCCCC1` gave Pf Dd2 inh 0.398µM*.
For CC(C)NC(=O)N(C1CC1)C1CCOC2(CCN(C(=O)NCc3ccccc3)CC2)C1 (stereo not drawn) the results were Pf Dd2 inh 9.5%.
For COc1ccc(S(=O)(=O)NCC(c2ccc(N(C)C)cc2)N2CCOCC2)cc1 (stereo not drawn) the results were Pf Dd2 inh -15.7%.
Screening COc1ccc(-c2cc(N3CCCC(NC(=O)c4ccccc4)C3)n[nH]2)cc1 (stereo not drawn) returned Pf Dd2 inh inactive.
CCS(=O)(=O)c1ncc(N(Cc2ccccc2)Cc2ccco2)c(C(=O)Nc2ccccc2C)n1 was read as Pf Dd2 inh -15.7%.
`CN1C[C@H](NCc2ccc(C(F)(F)F)cc2)CCC[C@@H](C(=O)N(C)Cc2cccnc2)CC1=O` gave Pf Dd2 inh -6.8%.
Screening Cc1ncccc1C(=O)N1CCCC(c2nc(-c3cccnc3)no2)CCNC(=O)CC1 (stereo not drawn) returned Pf Dd2 inh inactive.
Screening COCC1CN(Cc2cccc3[nH]ccc23)CC12CCNCC2 (stereo not drawn) returned Pf Dd2 inh inactive.
For O=C(c1ccccc1F)N1CCn2c(nnc2-c2cccnc2)C1 the results were Pf Dd2 inh 7.9%.
COCC1CN(C2CCC2)CC12CCN(C(=O)c1ccoc1)CC2 (stereo not drawn) was read as Pf Dd2 inh 5.9%.
CCNC(=O)Cc1ccc(N(Cc2ccc(F)cc2)C(=O)c2ccco2)cc1 was read as Pf Dd2 inh inactive.
For O=C1NC(=NC2CCCC2)C2(CCN(Cc3ccccc3)C2)N1c1cccnc1 (stereo not drawn) the results were Pf Dd2 inh -3.1%.
`COc1cccc(C(=O)N2CCC(N3C[C@H](O)C[C@H]3C(=O)N3CCc4ccccc43)CC2)c1` gave Pf Dd2 inh 2.51µM*.
Screening O=C(NC[C@H]1O[C@@H](CO)[C@@H](O)[C@H]1N1CCN(c2ccc(F)cc2)CC1)c1ccc(F)c(Cl)c1 returned Pf Dd2 inh inactive.
For O=C([C@@H]1C[C@H](Oc2cccnc2)CN1C(=O)C1CC=CC1)N1CCOCC1 the results were Pf Dd2 inh -6.7%.
Screening COC(=O)c1ccc2nc(C[C@@H]3C[C@@H](C(C)C)[C@H](CNC(=O)CC4(CC(=O)O)CCCC4)C=C3C)[nH]c2c1 returned Pf Dd2 inh inactive.
For COc1ccc(-c2nc(-c3ccccc3)nc3c2CN(C(=O)C2CC2)CC3)cc1 the results were Pf Dd2 inh 11.2µM*.
COc1ccc(-c2nc(C(C)C)nc3c2CCN(C(=O)c2ccccc2Cl)CC3)cc1 was read as Pf Dd2 inh 10µM*.
`Cc1ccc(C(C)(C)C)c(OCC(=O)NCCc2nc3ccccc3[nH]2)c1` gave Pf Dd2 inh 4.3%.
For C[S+](=O)([O-])N1Cc2ccccc2CC2(CCN(CC3CCCCC3)CC2)C1 the results were Pf Dd2 inh -21.4%.
`CC(=O)NCC(=O)NCc1nnc2ccc(-c3ccc(C)c(C)c3)nn12` gave Pf Dd2 inh -17.8%.
`CC1CCCN(c2ncnc3c2CN(c2ccc(Cl)cc2)C(=O)CN3C)C1` (stereo not drawn) gave Pf Dd2 inh 10µM*.
